# Compounds without any hit were thinned out: in the full panel of roughly 83,000, 20% have a hit.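 Single-concentration screen, 48 h exposure, 96-well plates. Endpoint: percent growth. Below 10 = active.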 Calls of active or inactive are those of the source.
# Tested on: MDA-MB-468 breast
# Assay: NCI-60 one-dose screen, 48 h (100 = growth as untreated, 0 = no growth, -100 = all killed)
# Conditions: 10 µM unless noted
row,SMILES,growth
1,O=C(O)c1ccccc1C(=O)c1ccc(I)cc1,108% (inactive)
2,CC(C)CNc1nc(N=[N+]=[N-])nc(NCC(C)C)n1,59.7% [100 µM] (inactive)
3,COc1ccc(-c2cc(Nc3ccnc(N4CCOCC4)n3)on2)cc1,24.8% (inactive)
4,Cc1cccnc1NC(=S)Nc1ncccc1C,71.9% (inactive)
5,O=C(CCCn1c(=O)c2sc3ccccc3c2n2nnc(-c3ccccc3)c12)NCCc1cnc[nH]1,-42.1% (active)
6,CN1CCN(CCCOc2ccc3nc(Nc4cc(Cl)cc(Cl)c4)ccc3c2)CC1,-74.4% (active)
7,O=C(N/N=C\c1ccc(Cl)cc1Cl)c1ccncc1,110% (inactive)
8,COc1cc(-c2nn(-c3ccc(C)cc3)cc2C(=O)O)ccc1O,121% (inactive)
9,Cc1c(Cl)cc(-n2c(=O)c3ccccc3c3ccccc3c2=O)cc1Cl,128% (inactive)
10,NC(N)=Nc1ccc(S(=O)(=O)O)cc1,114% (inactive)
11,Cn1cc(-c2cc(N)n3nc(-c4cn(C)c5ccc(Br)cc45)cc3n2)c2cc(Br)ccc21,97.9% (inactive)
12,COc1ccc(-c2nn(-c3ccc(NC(=O)Nc4cc(C(F)(F)F)cc(C(F)(F)F)c4)cc3)cc2-c2ccncc2)cc1Cl,-11.6% (active)
